E coli Lon inh = inhibits E. coli Lon protease | hit rate 0.42% among 360,000 | inhibition, % at 7.94 µM | P0A9M0 | purified E. coli Lon protease, fluorescence polarization | AID 602123; in the data active = inhibition above about 13%, passing the limit was not always enough
MCL1 BIM primary = disrupts human MCL1 binding to BIM-BH3 peptide; inhibition, % at 10.9 µM; AID 2057; hit rate 0.68% among 320,000; Q07820; GST-MCL1 / FITC-Bim-BH3 fluorescence polarization;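 active = inhibition above the mean inhibition of all tested compounds plus 3 SD, set per campaign, cut at about 40% in these data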;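 note: higher means more loss of mP so more displacement of Bim peptide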
Target sequence (Q07820 whole entry, looked up): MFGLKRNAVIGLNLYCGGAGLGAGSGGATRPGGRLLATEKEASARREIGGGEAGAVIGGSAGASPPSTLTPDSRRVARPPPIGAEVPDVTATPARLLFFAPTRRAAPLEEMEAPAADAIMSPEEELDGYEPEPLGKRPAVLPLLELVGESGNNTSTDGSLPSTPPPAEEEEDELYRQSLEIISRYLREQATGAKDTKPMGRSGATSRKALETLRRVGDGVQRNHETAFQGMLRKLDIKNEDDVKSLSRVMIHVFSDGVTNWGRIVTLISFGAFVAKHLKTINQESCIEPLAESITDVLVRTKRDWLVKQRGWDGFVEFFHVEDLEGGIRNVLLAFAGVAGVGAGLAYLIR
EBV gp42 inh = blocks Epstein-Barr virus glycoprotein 42 binding; Q1HVG2; Fluorescence polarization binding assay, mP read-out; inhibition, % (tested at 21.74 µM); hit rate 0.42% among 220,000; in the data active = inhibition above about 50%
Target sequence (Q1HVG2 whole entry, looked up): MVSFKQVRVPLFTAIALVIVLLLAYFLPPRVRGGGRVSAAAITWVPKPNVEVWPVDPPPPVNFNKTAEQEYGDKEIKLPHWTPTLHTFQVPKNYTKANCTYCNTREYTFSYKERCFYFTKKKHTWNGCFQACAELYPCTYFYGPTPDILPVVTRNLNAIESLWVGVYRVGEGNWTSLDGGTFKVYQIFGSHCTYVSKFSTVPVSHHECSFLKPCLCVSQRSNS
GLD-1 RNA inh = GLD-1-TGE RNA interaction inhibition (C. elegans); Q17339; purified GLD-1 + fluorescein TGE RNA, fluorescence polarization; inhibition, % at 5.96 µM; hit rate 0.44% among 320,000;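 active = percent inhibition above a per-plate cutoff, the plate mean of test compounds plus 3 SD, cut at about 30% in these data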
Bcl-xL primary = inhibitors of human Bcl-xL. hit rate 0.7% among 320,000. GST-Bcl-xL / FITC-Bim BH3 peptide fluorescence polarization. AID 2129. inhibition, % at 10.9 µM;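 active = inhibition above the mean of all tested compounds plus 3 SD, cutoff set per campaign, cut at about 30% in these data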;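 note: inhibitors lower millipolarization by displacing the labeled peptide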
MEX-5 binding = C. elegans MEX-5 TCR-2 RNA binding activity; Q9XUB2; hit rate 0.38% among 300,000; AID 1832; activity score (negative = inhibition of binding), % at 10 µM; MEX-5/FITC-TCR2 RNA binding, fluorescence polarization; hits give low values;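 active = inhibition past about -25% in most replicates, and total fluorescence under double the plate's negative control median, limit read from the data; inconclusive = replicates evenly split on the limit, or fluorescence at least double controls; inactive = too little inhibition in most replicates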
Bcl-xL conf = Bcl-xL (human) inhibition, MCL1 counter-screen confirmation. GST-Bcl-xL / FITC-Bim BH3 peptide FP binding. shares compounds with MCL1 BIM primary. inhibition, % at 10.9 µM. hit rate 54% among 1,700;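 active = inhibition above a cutoff equal to the mean inhibition of all tested compounds plus 3 SD, cut at about 30% in these data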
MCL1 BIM confirm = MCL1-BIM-BH3 interaction inhibition, confirmation; hit rate 61% among 1,700; AID 2168; inhibition, % at 10.9 µM; GST-MCL1 / FITC-Bim-BH3 fluorescence polarization; shares compounds with MCL1 BIM primary;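 active = inhibition above the average of all tested compounds plus 3 SD, cut at about 40% in these data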
A number is an active result; – = inactive; ? = inconclusive; · = not tested or not shown; + = active, no number. This is a sample that favours compounds with a hit; in the whole collection about 1.5% have one here.

SMILES	E coli Lon inh	MCL1 BIM primary	EBV gp42 inh	GLD-1 RNA inh	Bcl-xL primary	MEX-5 binding	Bcl-xL conf	MCL1 BIM confirm
CSc1ccc(C(O)c2ncc(-c3cccc(F)c3)[nH]2)cc1 (stereo unspecified)	–	·	·	·	·	·	·	·
COc1ccccc1C(=O)NCCC(=O)NCc1cccs1	–	–	·	–	–	–	·	·
Oc1oc(-c2ccc(Br)cc2)nc1/C=N/c1ccccn1	–	68.8	–	–	–	–	–	–
Nc1cc(N)nc(SCC(=O)Nc2cc(S(=O)(=O)N3CCOCC3)ccc2Cl)n1	–	–	·	–	–	–	·	·
Cc1ccc(CNC(=O)CCCc2cn(C)c3ccccc23)cc1	–	–	·	–	–	–	·	·
Cn1nnnc1SCC(=O)Nc1ccccc1Br	–	–	·	–	–	–	·	·
COc1cccc(-n2c(C)c3c(OC)cccc(=O)c3c2C)c1	–	41	–	–	–	–	–	–
Cc1nnc(SCC(=O)N2CC(=O)Nc3ccccc32)n1-c1ccccc1	–	–	–	–	–	–	·	·
Cc1ccc(OCCOCCn2ccnc2)c(Br)c1	–	44	–	–	–	–	–	–
O=C(CSc1n[nH]c(=O)[nH]c1=O)Nc1cccc(S(=O)(=O)N2CCOCC2)c1	–	–	–	–	–	–	·	·
Cc1ccc(NC(=O)c2oc3ccccc3c2NC(=O)C2CCCO2)cc1C (stereo unspecified)	–	–	–	–	–	–	·	·
O=C1CSC(=S)N1/N=C/c1ccc(O)c(O)c1O	–	84.9	69.9	–	66.0	-88.3	74.7	93.5
CCN1/C(=C/C=C/c2sc3ccccc3[n+]2CC)Sc2ccccc21	–	+	·	–	+	?	+	+
COc1cc2cc(C)c(SCC(=O)N3CCOCC3)nc2cc1OC	–	56	–	33	53	–	–	–
CCCn1c(=O)c2ccccc2n2c(SCc3cc(=O)oc4ccc5ccccc5c34)nnc12	–	40	–	31	35	–	–	–
CCCCC(=O)Nc1ccccc1CC	–	–	–	–	–	–	·	·
Cc1ccc(C(=O)NNC(=O)c2ccc(S(=O)(=O)N3CCCCC3)cc2)cc1	–	·	·	–	·	·	·	·
CN1CCN(C2=C(Cl)C(=O)N(CCc3ccccc3)C2=O)CC1	–	54.4	–	–	51.0	–	–	–
Cc1onc(-c2ccccc2Cl)c1C(=O)NCc1ccco1	–	66	–	–	–	–	–	65
COc1cccc(Cn2c(=S)[nH]c3ccc(N4CCOCC4)cc3c2=O)c1	–	41	–	–	–	–	–	–
Cc1csc(NC(=O)c2cc(-c3ccco3)nc3ccccc23)n1	–	39.9	–	–	–	–	–	60.3
CC(=O)NN1C(=O)/C(=C\c2ccc(Br)o2)SC1=S	–	71	–	–	33	–	–	–
COc1ccc(NC(=O)CN(C)C(=O)c2cc3c(s2)CCCCC3)cc1	–	–	·	–	–	–	·	·
Cc1ccc2nc(N3CCN(c4ccccc4)CC3)c(C=O)c(=O)n2c1	–	–	–	–	–	–	·	·
CCCS(=O)(=O)c1cn2cccc(N)c2c1S(=O)(=O)CCC	–	101.9	–	85.9	98.3	–	–	–
SMILES	E coli Lon inh	MCL1 BIM primary	EBV gp42 inh	GLD-1 RNA inh	Bcl-xL primary	MEX-5 binding	Bcl-xL conf	MCL1 BIM confirm
C/C(=N\NC(=O)c1cc(O)ccc1O)c1cccc(NC(=O)c2ccc(Cl)cc2)c1	–	48	·	–	–	–	–	47
Cc1cc(SCC(=O)N/N=C/c2ccc(O)c(O)c2)nc2ccccc12	–	49.3	·	–	–	–	46.7	74.2
CCCCC1=CC2=C(c3ccco3)C(=O)C(C)(OC(=O)c3ccc(OC)cc3)C(=O)C2=CN1Cc1ccc(OC)cc1 (stereo unspecified)	·	·	–	·	·	–	·	·
COCCn1c(SCC(=O)N2CCCC2=O)nc2sc(C)c(C)c2c1=O	–	75.9	·	–	–	–	–	–
CC(C)CCn1c(N2CCCC2)nc2c1c(=O)n(C)c(=O)n2C	–	–	·	–	–	–	·	·
CCCOc1ccc(/C(CC)=N/NC(=O)C2(C)CC2(Br)Br)cc1 (stereo unspecified)	–	111.9	–	112.4	96.8	–	–	–
O=C(Nc1ccccc1)c1nn(-c2cccc(C(F)(F)F)c2)ccc1=O	–	–	–	–	–	–	·	·
COC(=O)CCC(=O)OC1(C)C(=O)C=C2C=C(C3CC3)OC=C2C1=O (stereo unspecified)	·	55.5	·	66.8	54.1	-41.7	48.4	70.5
Cc1nc2cc(NC(=O)N3CCN(c4ccccn4)CC3)ccc2o1	–	–	–	–	–	–	·	·
COC(=O)c1cn(-c2nc3ccccc3s2)nn1	–	·	·	·	·	·	·	·
O=C1NCC(COCc2ccccc2)O1 (stereo unspecified)	–	54	–	–	–	–	–	–
Cc1ccc(Cl)cc1NC(=O)c1ccccc1OCC(=O)N1CCOCC1	–	63	·	–	–	–	–	–
N#C/C(=C\c1ccc(O)c(O)c1)C(=O)Nc1cccc2ncccc12	–	71	·	–	–	–	33	69
Cc1cc(C)n2nc(S(=O)(=O)NC(C)(C)C)nc2n1	–	–	–	–	–	–	·	·
CN1CCN(c2ccc(CNC(=O)C3(C)Cc4c(-c5ccccc5)ccnc4O3)cc2)CC1 (stereo unspecified)	–	·	·	·	·	·	·	·
Cc1ccc(C)c(C(C)NC(=O)CC#N)c1 (stereo unspecified)	–	41.8	–	–	–	–	–	–
CN1CCc2c(sc(N)c2C(N)=O)C1	–	65	–	–	60	–	–	–
O=C(NCCN1CCC(n2c(=O)[nH]c3ccccc32)CC1)c1ccc(F)c(F)c1	–	·	·	·	·	·	·	·
CCOC(=O)c1ccc2c(c1)C1C=CCC1C(C(=O)O)N2 (stereo unspecified)	·	113.1	83.8	–	64.3	·	54.5	97.1
Cc1c(N2C(=O)c3ccc4c5c(ccc(c35)C2=O)CC4)c(=O)n(-c2ccccc2)n1C	–	52	79	–	–	–	33	78
COC(=O)CNC(=O)C1Nc2ccc(OC(F)(F)F)cc2C2C=CCC12 (stereo unspecified)	–	–	·	–	–	–	·	·
O=C1NC[C@@H](CCCCN2C[C@H](Cc3ccc(O)cc3)N(CCC3CCCCC3)C(=O)C2=O)N(CC2CCCCC2)C1=O	–	·	·	·	·	·	·	·
COC(=O)C1CN(C(=O)C(C)Oc2ccccc2Cl)c2ccccc2O1 (stereo unspecified)	–	–	·	–	–	–	·	·
CCn1c(SCC(=O)NCCOC)nc2sc(C)c(C)c2c1=O	·	·	–	·	·	–	·	·

Assay outcomes deposited in PubChem BioAssay by several laboratories.
